An excerpt weighted towards active compounds, which were near 7% of everything screened.
NR3A LBD binder – NR3A (human) ligand-binding domain modulation. NR3A LBD differential scanning fluorimetry, Tm shift; 0% = protein alone, 100% = glycine-bound protein. Tm shift relative to glycine control, % at 25 µM. hit rate 2.5% among 340,000;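 active means melting temperature shift of at least 10% of the positive control shift, at one fixed dose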
KLK7 zymogen act – activates the human kallikrein-7 zymogen. purified proKLK7, EDANS-DABCYL substrate fluorescence; 100% is mature enzyme control, 0% vehicle. activation, % at 7 µM. hit rate 0.9% among 370,000;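 active means activation above the mean of all tested compounds plus 3 SD, computed per campaign excluding outliers beyond control limits, cut at about 13% in these data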
AHR activator – activators of human aryl hydrocarbon receptor. hit rate 2.5% among 320,000. activation, % at 5 µM. P35869. AHR-responsive luciferase reporter cells, luminescence. AID 2796; in the data active means activation above about 47%;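 further: 0% = vehicle wells and 100% = reference agonist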
ADAM17 inh – inhibits human ADAM17 | P78536 | recombinant ADAM17, EDANS/DABCYL FRET peptide cleavage | inhibition, % at 6.95 µM | hit rate 0.83% among 370,000;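 active means inhibition above the mean of compounds lying between control limits plus 3 SD, set per campaign, cut at about 8.5% in these data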;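 further: 0% = DMSO-only wells as the low control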
ADAM10 inh – inhibits human ADAM10. O14672. recombinant ADAM10, EDANS/DABCYL FRET peptide cleavage, 3 h. inhibition, % at 7 µM. hit rate 0.62% among 370,000;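 active means inhibition above a per-campaign cutoff equal to the mean of compounds falling between control-based bounds plus 3 SD, cut at about 20% in these data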;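 further: 0% = DMSO wells while the 100% control is not disclosed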
rCAG RNA binder – r(CAG) repeat RNA binding. TO-PRO-1 dye displacement fluorescence. inhibition, % at 3 µM. hit rate 1.3% among 370,000. AID 651821;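 active means inhibition above the plate cutoff, the mean of all test compounds on that plate plus 3 SD, cut at about 35% in these data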;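 further: 0% = DMSO alone and 100% = 100 µM mitoxantrone as full dye displacement; higher means more dye released from RNA so lower well fluorescence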
An asterisk follows results filed as active; i = inactive; x = no result shown; ! = a repeat was not active.

SMILES	NR3A LBD binder	KLK7 zymogen act	AHR activator	ADAM17 inh	ADAM10 inh	rCAG RNA binder
O=C(Nc1ccc2oc(-c3ccccc3)nc2c1)C1CCCO1 (stereo not drawn)	-8.2	2.6	14.8	-193.9	i	-5.2
CC(C)N(C)Cc1nnnn1CC(=O)N(C)Cc1ccc(F)cc1	0.3	-0.2	49.4*	-2.9	-4.2	-1.0
COC(=O)c1nccnc1C(=O)Nc1ccccc1N1CCOCC1	0.9	0.1	-0.5	-0.5	-6.4	-3.8
O=C(NC1=NCCS1)c1cc(-c2cccnc2)nc2ccccc12	-0.8	-0.1	29.6	-1.8	-0.5	3.5
O=C(Cc1cccc2ccccc12)NCC1CCCO1 (stereo not drawn)	13.1*	0.3	-0.3	-1.6	6.1	-5.0
CCOc1ccc(-n2c(COc3ccccc3)nnc2SCC(N)=O)cc1	-1.7	-0.5	1.9	-5.5	-0.6	-4.9
O=C(O)c1cccc(N/N=C/c2sc(N3CCOCC3)nc2-c2ccccc2)c1	14.3*	0.1	8.1	-9.1	-26.6	25.5
O=C(Nc1ccc2nc(-c3cccnc3)[nH]c2c1)c1ccco1	-4.8	-0.5	-2.2	-4.2	-13.4	1.9
C=CCn1c(=NC(=O)C2COc3ccccc3O2)sc2cc(S(N)(=O)=O)ccc21 (stereo not drawn)	-3.9	-0.3	-0.9	0.5	-2.0	14.0
CCOC(=O)c1[nH]c2ccc(OC)cc2c1NC(=S)N1CCN(C(=O)OCC)CC1	-0.4	1.4	6.5	-10.1	-21.9	8.4
Cc1ccc(NC(=O)c2ccc(F)cc2)cc1S(=O)(=O)N1CCCCCC1	-2.8	0.4	0.3	3.8	5.6	-1.7
Cc1sc2nc(SCC(=O)NCc3ccco3)[nH]c(=O)c2c1C	0.2	-0.1	54.8*	-1.6	-18.1	6.9
CCN(CC)CCNC1=NCCn2c1cc1cc(OC)ccc12	-1.8	7.2	57.9*	-46.6	-121.6	-0.5
COc1cccc(C(=O)Nc2ccc3c(c2)C(=O)c2ccccc2C3=O)c1	15.9*	0.0	-1.5	-1.8	0.3	1.5
CCCOc1ccc(CNC(=S)Nc2ccccc2)cc1Cl	18.3*	0.1	76.5*	4.4	8.7	0.7
O=C(CC1C=Cc2ccccc2N1C(=O)c1ccccc1)c1ccccc1 (stereo not drawn)	10.3*	0.0	13.3	1.6	0.9	-6.4
Cc1cccc(NC(=O)c2cc(Cl)nc3ccccc23)c1	0.0	0.5	61.7*	-1.4	1.8	-0.3
Cc1cccc(Cn2cc(COC(=O)Nc3ccc(F)cc3)nn2)c1	x	0.3	x	4.1	7.2	0.4
COc1nc(N/N=C/c2ccc(-c3ccccc3[N+](=O)[O-])o2)nc(N2CCOCC2)n1	-2.1	-0.7	50.0*	-0.9	-0.5	1.2
CC(=O)Nc1cccc(NC(=O)c2ccc(COc3ccccc3)cc2)c1	-3.1	-0.6	x	-0.2	-1.1	4.4
COc1ccc(OC)c(NC(=O)c2ccc(NS(=O)(=O)c3c(C)noc3C)cc2)c1	2.7	0.3	2.7	-1.7	2.1	24.8
COc1ccccc1OCC(=O)Sc1ccc(C)cc1	7.2	0.1	-1.4	-3.1	0.6	-7.4
Cc1c(C)c2ccc(OCC(=O)NC(Cc3ccc(Cl)cc3)C(=O)O)cc2oc1=O (stereo not drawn)	-1.1	1.3	-1.3	-192.2	i	20.8
COc1cccc(NC(=O)c2ccccc2-c2nc(-c3ccc(Cl)cc3)no2)c1	15.9*	0.2	44.4	-0.5	3.8	2.9
O=S1(=O)N[C@H](c2ccccc2)COc2cc(Br)ccc21	x	0.4	x	-2.0	3.6	1.7
SMILES	NR3A LBD binder	KLK7 zymogen act	AHR activator	ADAM17 inh	ADAM10 inh	rCAG RNA binder
Cc1oc2cc([N+](=O)[O-])c(O)c([N+](=O)[O-])c2c1C(=O)c1ccc(Cl)cc1	-3.0	0.2	3.9	7.5	18.1	35.6*
O=c1oc(C2(O)CCCCC2)cc2ccc(-c3ccc4[nH]ccc4c3)cc12	10.9*	-1.4	13.2	-7.5	-28.1	12.7
O=S(=O)(Nc1ccc(-n2cccc2)cc1)c1ccc(Cl)c(Cl)c1	34.7*	0.1	-2.2	6.6	18.6	15.9
COc1cccc(CNC(=O)[C@H]2CCCN2C(=O)[C@H]2CCCN2C(=O)c2ccccc2C(F)(F)F)c1	x	-0.5	x	-4.3	0.1	-1.3
Cc1ccc(C(=O)c2c3ccccc3[n+]([O-])n2CCO)cc1	-1.3	0.9	15.2	-1.7	-0.4	-7.5
CCCc1c(C(=O)N/N=C/c2cccc(OCc3ccc(F)cc3)c2)nnn1-c1nonc1N	35.0*	-0.9	0.7	-2.3	0.8	1.3

Screens (PubChem)
